Experimental data: PubChem BioAssay
The source made the active and inactive calls.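 Rule for the calls: active = z-score of at least 1.8 in each of two replicates, scored against plate mean and spread of sample wells; inactive = the rest.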

assay: viability rescue of complex I mutant cybrids, primary screen, cell-based, galactose medium, ATP luminescence (AID 1645843); conditions: complex I mutant cybrid cells, 72 h, active compounds read high;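 note: positive z means more ATP and so rescue of galactose-driven cybrid death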

Q: With O=C(O)c1cc2cc(F)ccc2[nH]1 as the molecule, how does the z-score read?
A: 1.04 (inactive)

Q: With Cn1c(=O)[nH]c2ncn(C)c2c1=O as the molecule, how does the z-score read?
A: 0.31 (inactive)

Q: Which z-score does the source give for NC1(C(=O)O)CC1 here?
A: 0.575 (inactive)

Q: Which z-score does the source give for NCCCCN=C(N)N here?
A: 0.245 (inactive)

Q: With Cn1c(=O)c2[nH]c(C3CCCC3)nc2n(C)c1=O as the molecule, how does the z-score read?
A: 0.92 (inactive)

Q: For CC(=O)N1CCN(c2ccc(OCC3CO[C@](Cn4ccnc4)(c4ccc(Cl)cc4Cl)O3)cc2)CC1 (some centres undefined), which z-score is on record?
A: -0.8 (inactive)

Q: Which z-score does the source give for NCCCCC(=O)O here?
A: 0.885 (inactive)

Q: Which z-score does the source give for CN[C@H](CC(=O)O)C(=O)O here?
A: 0.495 (inactive)

Q: Which z-score does the source give for CN1CCc2cccc3c2C1Cc1ccc(O)c(O)c1-3 (centres undefined) here?
A: -1.52 (inactive)

Q: With NC(N)=NC(=O)c1nc(Cl)c(N2CCCCCC2)nc1N as the molecule, how does the z-score read?
A: -1.46 (inactive)

Q: Which z-score does the source give for O=c1cc(-c2ccccc2)oc2c(O)c(O)ccc12 here?
A: -0.44 (inactive)

Q: With NC(N)=NCCCCN=C(N)N as the molecule, how does the z-score read?
A: 0.645 (inactive)

Q: For NCCCCN, which z-score is on record?
A: 0.975 (inactive)

Q: With NCCSSCCN as the molecule, how does the z-score read?
A: -0.04 (inactive)

Q: Which z-score does the source give for O=C1OC(=O)C2C3CCC(O3)C12 (centres undefined) here?
A: -0.385 (inactive)

Q: With NC(=O)CC[C@H](N)C(=O)O as the molecule, how does the z-score read?
A: 0.01 (inactive)

Q: Which z-score does the source give for Oc1cc(O)c2c(c1)O[C@H](c1ccc(O)c(O)c1)[C@@H](O)C2 here?
A: -0.355 (inactive)

Q: With NCCCS(=O)(=O)O as the molecule, how does the z-score read?
A: 0.265 (inactive)

Q: With COC(=O)[C@H]1[C@H]2C[C@H]3c4[nH]c5ccccc5c4CCN3C[C@H]2CC[C@@H]1O as the molecule, how does the z-score read?
A: 0.115 (inactive)
